TDP1 cell CPT: qHTS for Inhibitors of human tyrosyl-DNA phosphodiesterase 1 (TDP1): qHTS in cells in presence of CPT; Potency, µM (titrated, usually from 46.2 µM), for inactives: at the highest dose activity change, negative = growth inhibition, usual class: inhibitors; chicken DT40 Tdp1-/-;hTDP1 cells + 20 nM CPT, ATP luminescence, 48 h; hit rate 12% among 420,000; also: potency is read from the fitted curve at half-maximal effect; % is scaled to controls: 0 for no effect and ±100 for the full control effect; nearly all actives have a fitted effect of over 55% in size
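Chicken DT40 Tdp1-/- cells complemented with human TDP1, 400 cells/well, exposed to compounds plus 20 nM camptothecin for at least 48 h at 37 C; viability read as ATP content by CellTiter-Glo luminescence.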
TGFb SMAD3 inh: qHTS for Inhibitors of TGF-b. HepG2 CAGA-GFP TGF-b/SMAD3 reporter, GFP fluorescence, 18 h; TGF-beta stimulated, 500 pg/mL final. Potency, µM (titrated, usually from 46.1 µM), for inactives: top-dose activity, negative = inhibition, usual class: inhibitors. hit rate 1.2% among 410,000. AID 588855, 2011; also: potency is read from the fitted curve at half-maximal effect; % is scaled to controls: 0 for no effect and ±100 for the full control effect; nearly all actives have a fitted effect of over 65% in size
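Inhibition of TGF-beta-driven CAGA-GFP reporter expression in HEPG2 cells is measured by cellular GFP fluorescence after 18 h stimulation with 500 pg/mL recombinant TGF-beta in 1% FBS medium at 37 degrees C.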
IL1B secr inh: qHTS for Inhibitors of Inflammasome Signaling: IL-1-beta AlphaLISA Primary Screen; AID 743279, 2014; THP-1 LPS/ATP IL-1B secretion, AlphaLISA, 16 h; stronger effect = lower value; hit rate 4.7% among 360,000; activity change, % at 57.5 µM; in the data active = activity change below about -50%; inconclusive = mostly about -30% to -49%; also: % is scaled to controls: 0 for no effect and ±100 for the full control effect
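Secreted IL-1B measured by AlphaLISA bead assay after 16 h compound exposure of THP-1 cells; compounds (final up to 57.5 uM) added 1 h before LPS (250 ng/mL) and ATP (1.25 mM) stimulation; lower signal means less secretion.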
TDP1 inh: qHTS Assay for Inhibitors of Tyrosyl-DNA Phosphodiesterase (TDP1). recombinant TDP1, AlphaScreen DNA substrate cleavage. hit rate 0.28% among 350,000. Potency, µM (top dose mostly 130 µM), inactives show at the top dose activity change, negative = inhibition, actives largely listed as inhibitors; also: potency is read from the fitted curve at half-maximal effect; % is scaled to controls: 0 for no effect and ±100 for the full control effect; nearly all actives have a fitted effect of over 40% in size
Target sequence (Q9NUW8 whole entry, looked up): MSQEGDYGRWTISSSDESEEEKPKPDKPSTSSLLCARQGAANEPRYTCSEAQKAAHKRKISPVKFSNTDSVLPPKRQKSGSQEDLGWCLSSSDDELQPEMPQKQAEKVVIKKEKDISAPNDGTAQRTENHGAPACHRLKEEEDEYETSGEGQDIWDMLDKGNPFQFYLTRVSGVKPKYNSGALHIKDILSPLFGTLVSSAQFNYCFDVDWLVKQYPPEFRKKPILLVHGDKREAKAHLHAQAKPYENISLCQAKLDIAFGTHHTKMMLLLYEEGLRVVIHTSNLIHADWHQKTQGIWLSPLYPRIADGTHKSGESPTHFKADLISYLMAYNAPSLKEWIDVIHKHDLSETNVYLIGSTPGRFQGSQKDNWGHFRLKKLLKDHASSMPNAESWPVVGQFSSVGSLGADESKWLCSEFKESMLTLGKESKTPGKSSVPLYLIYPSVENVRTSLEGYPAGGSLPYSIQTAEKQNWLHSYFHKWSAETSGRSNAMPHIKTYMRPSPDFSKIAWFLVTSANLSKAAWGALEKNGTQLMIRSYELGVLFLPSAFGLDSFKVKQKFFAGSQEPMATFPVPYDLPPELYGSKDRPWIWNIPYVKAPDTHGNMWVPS
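Enzyme-compound mixtures sat 15 min at room temperature, followed by a 5 min reaction with 15 nM final substrate and 10 min with AlphaScreen beads. Recombinant human Tdp1 was used at 1 nM final.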
DT40 TDP1 no CPT: qHTS for Inhibitors of human tyrosyl-DNA phosphodiesterase 1 (TDP1): qHTS in cells in absence of CPT; DT40 Tdp1-/- hTDP1 cells, no CPT, ATP luminescence, 48 h; Potency, µM (highest dose often 46.2 µM), inactives show at the highest dose activity change, negative = growth inhibition, usual class: inhibitors; hit rate 15% among 420,000; also: potency is read from the fitted curve at half-maximal effect; % is scaled to controls: 0 for no effect and ±100 for the full control effect; nearly all actives have a fitted effect of over 55% in size
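Luminescent ATP content (CellTiter-Glo) served as the growth readout. Knockout chicken DT40 cells expressing human TDP1 were exposed to compounds without camptothecin for a minimum 48 hr at 37 °C.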
HepG2 viability: qHTS for Inhibitors of TGF-b: Cytotox Counterscreen | AID 588856, 2011 | Potency, µM (top dose mostly 46.1 µM), without a hit: top-dose activity change, negative = cytotoxicity, usual class: cytotoxic | HepG2 CAGA-GFP viability, ATP luminescence, 18 h | hit rate 0.76% among 410,000; also: potency is read from the fitted curve at half-maximal effect
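CellTiter-Glo luminescence gave cytotoxicity after 18 hours at 37 degrees C. The cells were HepG2 CAGA-GFP in 1% FBS DMEM, stimulated with 500 pg/mL TGF-beta after compound addition. %Activity was normalised to no-cell wells (complete cell-killing) and DMSO (no toxicity), and curves were fitted and classified.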
An asterisk follows results filed as active; ? = inconclusive; / = not tested or not shown; [ ] = dose if it differs, or a comment. Sampled rows, rich in hits. Any-hit rate of the full collection: about 18%. Unless noted, calls follow the shape of the dose curve; as a rule, active = well fitted curve in the direction sought with a large enough effect; inconclusive = small, poorly fitted or top-dose-only effect, or another doubt; inactive = no such curve, though single readings can be large; an effect the other way counts as inactive or inconclusive.

SMILES	TDP1 cell CPT	TGFb SMAD3 inh	IL1B secr inh	TDP1 inh	DT40 TDP1 no CPT	HepG2 viability
COc1ccc(/C=N/n2c(N)c(S(=O)(=O)c3cccs3)c3nc4ccccc4nc32)cc1OC	?	0%	?	-5%	-20%	1%
O=[N+]([O-])c1ccc(Cl)c(CN2CCN(c3ncc(Cc4ccccc4)cn3)CC2)c1	23µM*	/	15	/	16µM*	/
COc1ccc(CNC(=O)C2CCCN(c3ncnc4c3nc3n4CCCCC3)C2)cc1 (configuration not stated)	18µM*	11%	70	6%	?	1%
CCN1C(=O)c2ccccc2Sc2ccc(NC(=O)c3ccc(Cl)cc3)cc21	0%	-34%	/	2%	-9%	0%
CC(C)(C)N=Cc1cc(-c2ccccc2)sc1O	-11%	-6%	?	-2%	-29%	-19%
O=C(Nc1cc(-c2cccc(Cl)c2)nn1-c1ccccc1)c1ccccc1F	16µM*	-29%	/	0%	?	-26%
COc1c(C)cccc1C(=O)Nc1ccc(N2CCN(C(=O)c3ccccc3C)CC2)cc1	16µM*	?	-106*	7%	15µM*	-10%
Cc1cc(=O)oc2c(N)nccc12	?	?	-105*	/	?	-112%
CCC(C)NC(=O)C1(NC(=O)Nc2ccccc2)CCCCC1 (configuration not stated)	16µM*	-3%	-1	1%	18µM*	9%
Cc1nc2ncccn2c1-c1csc(Nc2ccc(S(N)(=O)=O)cc2)n1	37%	29%	-2	/	5%	14%
CCN(c1cccc(C(F)(F)F)c1)S(=O)(=O)c1ccc2c(c1)CCN2C(=O)C1CC1	16µM*	?	?	0%	16µM*	-6%
CC(C)(C)c1ncc(S(=O)(=O)c2ccc(C(F)(F)F)cn2)c(N)n1	-3%	16%	6	6%	-27%	-37%
COC(=O)c1sccc1S(=O)(=O)N(CC(=O)Nc1cc(F)ccc1F)c1ccc(C)c(C)c1	?	-24%	/	3%	13µM*	-8%
O=C1NC[C@@H](CCCCN2C[C@H](Cc3ccc(O)cc3)N(CCc3ccccc3)C(=O)C2=O)N(Cc2ccccc2)C1=O	9%	/	-5	/	-20%	/
CCOc1ccc(/C=C(\C#N)C(=O)NC2CC2)c(OCC)c1	3%	5%	-54*	/	-29%	-18%
CCCC(C(=O)NC1CCCC1)N(CC1CCCO1)C(=O)CNS(=O)(=O)c1ccccc1 (configuration not stated)	-9%	4%	-11	8%	-27%	-2%
CCOC(=O)c1cc2c(n(-c3ccc(Cl)cc3)c1=O)CCCC2=O	0%	-1%	0	0%	-9%	-1%
Cc1onc(-c2ccccc2)c1C(=O)Nc1sc2c(c1C#N)CCC2	29µM*	-14%	33	-2%	?	-19%
C[C@H]1C2=C3C(CC[C@H]4C(OCc5ccc(F)cc5C(F)(F)F)OC[C@](C)([C@@H]34)N(C(=O)OC(C)(C)C)C2)C2COC(=O)OCC21 (some centres not stated)	/	/	/	8%	/	/
CCOC(=O)C1CCN(C(=O)c2nn(-c3ccc(OC)c(Cl)c3)c(=O)c3c2c2ccccc2n3C)CC1	21µM*	-22%	/	5%	15µM*	3%
NC(=O)c1ccc(N2CCN(S(=O)(=O)c3ccccc3)CC2)c([N+](=O)[O-])c1	?	-18%	-11	0%	7.3µM*	-26%
COc1cc2c(cc1OC)C(c1ccccc1[N+](=O)[O-])N(C(C)=O)CC2 (configuration not stated)	29%	18%	-5	/	3%	3%
Nc1ncnc2c1ncn2[C@@H]1O[C@H](COP(=O)(O)OP(=O)(O)CP(=O)(O)O)[C@@H](O)[C@H]1O	3%	/	/	11%	-8%	/
O=C(NCc1ccc(Cl)cc1)C1CCCN(c2ncnc3onc(-c4ccc(F)cc4)c23)C1 (configuration not stated)	21µM*	-1%	/	1%	23µM*	-9%
Nc1cc(N2CCCCC2)nc(N)[n+]1OS(=O)(=O)[O-]	-5%[92.5 µM]	/	/	0%	4%[92.5 µM]	/
SMILES	TDP1 cell CPT	TGFb SMAD3 inh	IL1B secr inh	TDP1 inh	DT40 TDP1 no CPT	HepG2 viability
O=C1C[C@@H](O)[C@@H](O)[C@H]2[C@@H]3C(=O)N(c4cccc(Oc5ccccc5)c4)C(=O)[C@@H]3CC[C@H]12	/	/	/	4%[21 µM]	/	/
O=C1ON=C(c2cccc([N+](=O)[O-])c2)/C1=C/c1ccc(O)cc1	12µM*	?	-100*	-1%	13µM*	-24%
CC1(c2cccc(Br)c2)NC(=O)N(CC(=O)Nc2ccc(F)cc2)C1=O (configuration not stated)	-21%	-10%	-22	3%	?	-19%
Cc1c(C(=O)N2CCC(C)CC2)sc2ncnc(N3CCN(c4ccccc4)CC3)c12	-5%	-7%	-27	4%	-29%	-9%
Cc1onc(-c2ccccc2)c1C(=O)OCC(=O)c1ccc(F)cc1	?	2%	7	/	23µM*	4%
O=C(NCc1ccc(F)cc1F)[C@@H]1CCCN1C(=O)[C@@H]1CCCN1C(=O)c1ccccc1	-28%	/	-95*	/	-22%	/
OC1c2c(F)cccc2N=C2CCCCCN21 (configuration not stated)	?	-1%	0	/	?	-1%
Cc1cc(C)c(NC(=O)Cn2c(=O)n(-c3ccc(F)cc3)c(=O)c3c(C)c(C(=O)N(C)C)sc32)c(C)c1	-23%	-3%	/	-1%	2%	1%
COC(=O)C1=C(C)N(Cc2ccccc2)C(=O)/C1=C\c1ccco1	?	-1%	2	11%	18µM*	-15%
